± gives the uncertainty stated by the source.
tested on: Candidatus Liberibacter solanacearum in potato hairy roots; experiment: relative CLso titer (% of untreated control); higher = less inhibition of bacterial titer; conditions: 10 µM; 72 h
Procedure: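 Primary screen of ~220 Spectrum collection (MicroSource) compounds at 10 µM (0.1% DMSO) on Candidatus Liberibacter solanacearum-infected potato hairy roots in multi-well plates (Gamborg B-5 medium, vacuum infiltrated, 21 °C, dark, 72 h). CLso titer was measured by qPCR of 16S rDNA normalised to potato RPL2 (2^-ddCq), pairwise-standardised against untreated controls, averaged over two biological replicates and expressed as % of untreated.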

Structure (SMILES)	relative CLso titer [%]
C#C[C@]1(O)CC[C@H]2[C@@H]3CCC4=Cc5oncc5C[C@]4(C)[C@H]3CC[C@@]21C	154 ± 40
Clc1ccc(CSC(Cn2ccnc2)c2ccc(Cl)cc2Cl)cc1 (stereo not given)	111 ± 31
CCN1CCC[C@H]1CNC(=O)c1cc(S(N)(=O)=O)ccc1OC	118 ± 86
Cc1cc(C2CCCCC2)n(O)c(=O)c1	44.1 ± 7.6
CCCCCCCCCCCCCCCC(=O)OC[C@@H](NC(=O)C(Cl)Cl)[C@H](O)c1ccc([N+](=O)[O-])cc1	79.3 ± 10
COc1cc(CNC(=O)CCCC/C=C/C(C)C)ccc1O	130 ± 4.3
CC12CCC(CC1=O)C2(C)C (stereo not given)	97 ± 38
CCOC(=O)[C@H](CCc1ccccc1)N[C@@H](C)C(=O)N1CCC[C@H]1C(=O)O	135 ± 34
CCCCOc1ccc(C(=O)CCN2CCCCC2)cc1	156 ± 14
N[C@@H]1CONC1=O	177 ± 11
CCCCCCCCNC(C)C(O)c1ccc(SC(C)C)cc1 (stereo not given)	80.3 ± 5.9
CC(C)NCC(O)COc1ccc(CC(N)=O)cc1 (stereo not given)	106 ± 58
CN1CCN(C(c2ccccc2)c2ccccc2)CC1	105 ± 31
O=C(O)c1ccccc1C(=O)Nc1ccc(S(=O)(=O)Nc2nccs2)cc1	102 ± 3.3
CC(=O)OCC(=O)[C@@]1(O)CC[C@H]2[C@@H]3CCC4=CC(=O)CC[C@]4(C)[C@H]3C(=O)C[C@@]21C	27.6 ± 3
